Assay results as given in PubChem BioAssay (NCI).
The panel holds about 83,000 compounds, 20% with a hit somewhere; the sample as a whole holds those more often.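 A percent growth of 40 corresponds to 60% growth inhibition; 0 means no net growth; -100 means all cells died. Active threshold: below 10.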 Unmarked numbers belong to inactive results. Active and inactive are the calls of the source.

How the values were obtained:
Experiment in all cases: NCI-60 one-dose screen, 48 h (100 = growth as untreated, 0 = no growth, -100 = all killed)
[1] = system: SR leukemia; settings: 10 µM unless noted
[2] = system: RPMI-8226 leukemia; settings: 10 µM unless noted
[3] = system: OVCAR-8 ovarian; settings: 10 µM unless noted
[4] = system: OVCAR-5 ovarian; settings: 10 µM unless noted
[5] = system: OVCAR-4 ovarian; settings: 10 µM unless noted
[6] = system: SK-OV-3 ovarian; settings: 10 µM unless noted
[7] = system: OVCAR-3 ovarian; settings: 10 µM unless noted
[8] = system: HS 578T breast; settings: 10 µM
[9] = system: NCI/ADR-RES ovarian; settings: 10 µM unless noted
[10] = system: T-47D breast; settings: 10 µM unless noted
[11] = system: BT-549 breast; settings: 10 µM unless noted
[12] = system: MDA-MB-435 melanoma; settings: 10 µM unless noted
[13] = system: SW-620 colon; settings: 10 µM unless noted
[14] = system: MCF7 breast; settings: 10 µM unless noted
[15] = system: HCT-116 colon; settings: 10 µM unless noted
[16] = system: HCC-2998 colon; settings: 10 µM unless noted
[17] = system: KM12 colon; settings: 10 µM unless noted
[18] = system: IGROV1 ovarian; settings: 10 µM unless noted

Structure (SMILES) | growth [1] | growth [2] | growth [3] | growth [4] | growth [5] | growth [6] | growth [7] | growth [8] | growth [9] | growth [10] | growth [11] | growth [12] | growth [13] | growth [14] | growth [15] | growth [16] | growth [17] | growth [18]
CCCCN(CCCC)CCC(=O)c1ccc(OC)c2ccccc12 | 38.9% | 35.6% | 75.3% | 102% | 102% | 107% | 83% | 106% | 107% | 41.4% | 108% | 83.3% | 61.5% | 15.1% | 72.1% | 105% | 71.1% | 
COC(=O)/C=C/c1cc(OC(C)=O)c2c(c1)[C@@H](C(=O)OC)[C@H](c1ccc(OC(C)=O)c(OC(C)=O)c1)O2 | 10.8% | 3.3% (active) | 11% | 20.6% | 30.4% | 36.4% | -21.9% (active) | 7.01% (active) | -5.91% (active) | 74.7% | 13.5% | -64.8% (active) | 15.7% | 15.6% | 6.38% (active) | 22.2% | 5.97% (active) | 
CCCCn1cnc(-c2cc(-c3ccccc3)cc(C(F)(F)F)c2)n1 | 89.5% | 98.2% | 97.5% | 113% | 106% | 105% | 103% | 101% | 103% | 93.7% | 100% |  | 96% | 99.6% | 96.7% | 108% | 101% | 
CN(C)CCOc1nc2c3ccncc3cc(-c3cccc(Cl)c3)c2c2cnccc12 | -27.7% (active) | 9% (active) | 18.2% | 58.8% | 33.5% | 46.8% | 45.6% | 54.3% | 15.4% | 38.7% | 52.6% | 30% | 27.4% | 12.5% | 11.4% | 45% | 31.8% | 
CCOC(=O)C1=C(C)NC(SCc2nnc(-c3ccc(Cl)cc3)o2)=NC1c1ccc(Br)cc1 (stereo unspecified) | 38.8% | 38.4% | 72.7% | 93.9% | 69.6% | 82% | 77.5% | 87.1% | 67.5% | 48% | 79.8% | 65.1% | 91% | 44.8% | 48.6% | 91.2% | 76% | 
COC(=O)C1(C)COP(=O)(NC23CC4CC(CC(C4)C2)C3)OC1 (stereo unspecified) | 114% | 95.6% | 107% | 113% | 97.7% | 100% | 106% | 102% | 93.9% | 111% | 99.7% |  | 100% | 102% | 108% |  |  | 
O=NN(CC(=O)NNc1ccccc1)CC(=O)NNc1ccccc1 | 74.3% | 55.4% | 67.7% | 74.5% | 70.8% | 101% | 86.9% | 94.2% | 40.7% | 46.6% | 103% | 30.5% | 31.1% | 69.5% | 57% | 68.9% | 37.9% | 
COc1ccc(-c2oc(=O)ccc2-c2cc(OC)c(OC)c(OC)c2)cc1F | 7.57% (active) | 80.8% | 79.9% | 69.2% | 105% | 106% | 107% | 86.4% | 57.9% | 104% | 98.5% | -2.61% (active) | 46.4% | 44% | 60.2% | 65% | 41.6% | 
CC1=NN(c2cccc(S(N)(=O)=O)c2)C(=O)C1 | 107% | 271% | 107% | 89.9% | 99.4% | 91.3% | 96.3% | 86.6% | 95.2% | 84.2% | 109% | 94.6% | 94.8% | 90.4% | 104% | 96.1% | 107% | 
Cn1nc(C(F)(F)F)cc1-c1c[nH]c(OCc2ccc(Cl)cc2)c(-c2ccc(Cl)c(C(F)(F)F)c2)c1=O | 27.5% | -26.6% (active) | 12.5% | 13% | 15.3% | -6.23% (active) | 7.83% (active) | -1.78% (active) | 1.94% (active) |  | 2.51% (active) | 1.96% (active) |  | 1.28% (active) | 4.49% (active) | 13.3% | 8.85% (active) | 
O=C1c2ccccc2C(=O)c2c1oc1ccc3ccccc3c21 | 60.8% | 75.9% | 88.2% | 130% | 34.1% | 114% | 39.4% | 85.7% | 79.4% | 23.5% | 70.2% | 91.3% | 91.6% | 21.8% | 62.2% | 99% | 61.6% | 
COc1ccc2cc(-c3nc(C)c(C(C)=O)c(-c4ccc(C)cc4)n3)ccc2c1 | 108% | 86.9% | 93.4% | 93.1% | 92% | 97.5% | 94.3% | 86% | 92.5% | 72.1% | 82.3% | 89.1% | 91.3% | 88.3% | 86.3% | 109% | 91.7% | 
Cc1cc(NC(=O)c2ccc(N)cc2)ccc1N=Nc1ccc2cc(S(=O)(=O)O)cc(S(=O)(=O)O)c2c1 | 107% | 94% | 107% | 98.7% | 117% | 103% |  | 110% | 108% | 105% | 108% | 101% | 96.7% | 109% | 111% | 105% | 105% | 102%
CNC(=O)c1cc(Oc2ccc(NC(=O)c3nc(S(C)(=O)=O)sc3-c3ccc(F)cc3)cc2)ccn1 | 88% | 15.9% | 102% | 107% | 91.7% | 118% | 50% | 101% | 94.7% | 26.3% | 105% | 98.2% | 104% | 29.5% | 85.3% | 80.2% | 25.3% | 
Cc1cc(C)cc(NC(=O)Cn2nncc2CN2C(=O)CSC2=O)c1 | 118% | 110% | 101% | 110% | 106% | 92.5% | 110% | 89.5% | 96.3% | 99.9% | 101% | 103% | 99.7% | 93.4% | 107% | 108% | 110% | 
COc1ccc(Br)c2ccccc12 | 96% | 105% | 99.7% | 110% | 117% | 115% | 112% | 112% | 118% | 97.9% | 123% | 105% | 106% | 100% | 108% | 104% |  | 
COc1c(B(O)O)cccc1-c1nc2c(F)cc3n[nH]c(C)c3c2c2c1CCCC2 | 42% | 6.03% (active) | 17.3% | 8.74% (active) | 43.7% | -1.49% (active) | 9.19% (active) | 9.55% (active) | 36.4% |  | 21.2% | 21.2% | 15.3% | 15% | 10.5% | 51.7% | 20.5% | 
